About 1,000 (0.29%) of roughly 340,000 compounds were called active. Cut-off read from the data, not from the text of the source: inconclusive = inhibition above about 29% without an active follow-up result; inactive = below that. The list is a sample of the results. Results with a measured potency or affinity are listed apart.
Molecular target: Genome polyprotein (Dengue virus type 2 (strain 16681-PDK53)) (UniProt P29991)
Assay: Dengue-2 NS5 methyltransferase inhibitors, primary screen, biochemical, confirmation dose response (AID 588689)
Settings: Dengue-2 NS5 methyltransferase capping enzyme assay, at 25 µM, stronger effect = higher value

Compound	inhibition	inhibition (measured here: pilot screen replicate inhibition)
Cc1cccc(N(CC(O)CN2CCOCC2)S(=O)(=O)c2ccccc2)c1 (stereo not drawn)	0% (inactive)	–
Cc1cc(-c2ccccc2N)n[nH]1	-5.29% (inactive)	–
CCN(C(=O)COC(=O)c1ccccc1NCCO)c1cccc2ccccc12	6.52% (inactive)	–
COc1ccc(NC(=O)c2ccc(-c3ccccc3C(F)(F)F)o2)cc1	-7.03% (inactive)	–
COc1cc(C2c3cc4c(cc3OC(NCCc3ccccc3)C2C)OCO4)cc(OC)c1OC (stereo not drawn)	-4.03% (inactive)	–
COc1ccc(S(N)(=O)=O)cc1C(=O)OCC(=O)Nc1sccc1C#N	-21% (inactive)	–
COc1ccccc1N(CC(=O)NCCSc1ccccc1)S(=O)(=O)c1ccccc1	-5.79% (inactive)	–
O=C(CSc1ncn[nH]1)N1N=C2/C(=C/c3ccco3)CCCC2C1c1ccco1 (stereo not drawn)	-4.57% (inactive)	–
Cc1ccccc1C(=O)Nc1nnc(SC(C)C)s1	-3.88% (inactive)	–
Cc1ccc(-n2nc3c(=O)n(CC(=O)NCCCc4ccccc4)nc(C)c3c2C)cc1	-3.57% (inactive)	–
CC(C)(C)OC(=O)N1CCCC(C(=O)CC#N)C1 (stereo not drawn)	-13.4% (inactive)	–
CC1/C(=N/O)CC(c2ccccc2)NC1c1ccccc1 (stereo not drawn)	3.42% (inactive)	–
COCCNc1nc(NCc2ccccc2)c2cnn(C)c2n1	-7.24% (inactive)	–
CN(C)CCCN1CC(=O)N2[C@@H](Cc3c([nH]c4ccccc34)C2(C)C)C1=O	5.89% (inactive)	–
COc1ccc(CCC(=O)Nc2sc(C(=O)N(C)C)c(C)c2C#N)cc1	2.58% (inactive)	–
Cc1ccc(Nc2ccc(C(=O)O)cc2[N+](=O)[O-])cc1	17% (inactive)	–
COc1ccc(Nc2ccc(C(=O)O)cc2[N+](=O)[O-])cc1	3.64% (inactive)	–
COc1ccc(C(C)=O)cc1COC(=O)CNC(=O)C1CCCCC1	10.9% (inactive)	–
Cc1cccc(-c2nnc(SCC3CNC(=O)O3)n2-c2ccc(Cl)cc2)c1 (stereo not drawn)	-12.5% (inactive)	–

Compound	inhibition	inhibition (measured here: pilot screen replicate inhibition)
CC(C)=C1C2CCC1C(C(=O)Nc1sc(C)c(-c3ccc(C(C)C)cc3)c1C(N)=O)C2C(=O)O (stereo not drawn)	2.89% (inactive)	–
Cc1sc(NC(=O)C2CCCCC2C(=O)O)c(C(N)=O)c1-c1ccccc1 (stereo not drawn)	-2.08% (inactive)	–
Cc1sc(NC(=O)C2C3C=CC(C3)C2C(=O)O)c(C(N)=O)c1-c1ccc(C(C)C)cc1 (stereo not drawn)	-5.14% (inactive)	–
Cc1sc(NC(=O)C2C3CCC(C3)C2C(=O)O)c(C(N)=O)c1-c1ccc(C(C)(C)C)cc1 (stereo not drawn)	7.13% (inactive)	–
COc1ccc(NC(=O)CN2CCN(S(=O)(=O)N(C)C)CC2)cc1	2.61% (inactive)	3.63%
Cc1c(C(=O)c2ccc(Cl)c(Cl)c2)cnc2cc3c(cc12)OCO3	0.78% (inactive)	–
Nc1c(C(=O)O)sc2nc(-c3ccccc3)cc(-c3ccccc3)c12	-27% (inactive)	–
Nc1c(C(=O)O)sc2nc(-c3ccccc3)cc(-c3ccc(F)cc3)c12	-4.6% (inactive)	–
CCOC(=O)CC1COc2ccccc2N1C(=O)c1cccc([N+](=O)[O-])c1 (stereo not drawn)	-0.68% (inactive)	–
CCOc1ccc(N2C(=O)CC(N(Cc3ccco3)C(=O)CCC(=O)O)C2=O)cc1 (stereo not drawn)	-7.79% (inactive)	–
Cc1c(C(=O)OCC(=O)NC2CC2)oc2ccc(Br)cc12	4.33% (inactive)	–
CNCc1ccccc1Sc1cccc(O)c1	-3.83% (inactive)	–
CNCc1ccccc1Sc1cc(O)ccc1O	-2.55% (inactive)	–
Cc1cc(NC(=O)CSc2ccccn2)cc(NC(=O)CSc2ccccn2)c1	-6.51% (inactive)	–
O=C1c2ccccc2C(=O)c2cc(S(=O)(=O)Nc3ccccc3)ccc21	-0.73% (inactive)	–
O=C(O)c1ccc(Cl)c(S(=O)(=O)Nc2ccccc2Cc2ccccc2)c1	-0.83% (inactive)	–
O=C(O)c1cccc(S(=O)(=O)Nc2ccc(-c3ccccc3)cc2)c1	-3.98% (inactive)	–
O=C(O)c1ccc(NS(=O)(=O)c2cc(Cl)ccc2Cl)cc1	-2.78% (inactive)	–
O=C(O)c1cccc(NS(=O)(=O)c2ccc(Oc3ccc(S(=O)(=O)Nc4cccc(C(=O)O)c4)cc3)cc2)c1	13.8% (inactive)	–

Compound	inhibition	inhibition (measured here: pilot screen replicate inhibition)
O=C(O)c1ccc(Cl)c(S(=O)(=O)Nc2ccc(S(=O)(=O)N3CCCC3)cc2)c1	-5.16% (inactive)	–
O=C(O)c1ccc(F)c(S(=O)(=O)Nc2ccccc2Cl)c1	4.09% (inactive)	–
O=C(O)c1cccc(NS(=O)(=O)c2ccc3c(c2)C(=O)c2ccccc2C3=O)c1	16.2% (inactive)	–
CC1(C)C2CCC1(CS(=O)(=O)NCc1ccc(C(F)(F)F)cc1)C(=O)C2 (stereo not drawn)	-2.61% (inactive)	–
CCOC(=O)N1CCN(Cc2nc3ccc([N+](=O)[O-])cc3c(=O)n2-c2ccc(OC)cc2OC)CC1	-7.83% (inactive)	–
Cc1ccc(C2(C)NC(=O)N(CC(=O)NNC(=O)c3cc(C)oc3C)C2=O)cc1 (stereo not drawn)	-2.16% (inactive)	–
CC1CC1C(=O)N(C)CC(=O)Nc1ccccc1Br (stereo not drawn)	-5.16% (inactive)	–
Cc1cc(C(=O)OC(C)C(=O)NC2CCCCC2)c(C)o1 (stereo not drawn)	3.67% (inactive)	–
O=C(NC1CC2CCCC(C1)N2CC(=O)N1CCCc2ccccc21)C1CCCCC1 (stereo not drawn)	-6.56% (inactive)	–
Cc1cccc(-n2cnc3sc(C)c(C)c3c2=O)c1	3.09% (inactive)	–
COc1cc(/C=C2/NC(=O)NC2=O)cc(Br)c1OCc1ccc(C(=O)O)cc1	-4.44% (inactive)	–
O=C(O)c1ccc(COc2ccc(CO)cc2Cl)cc1	-1.37% (inactive)	–
C=CCc1cc(C=O)cc(OC)c1OCc1ccc(C(=O)O)cc1	-5.83% (inactive)	–
COC(=O)c1ccc(COc2ccc(/C=N/Nc3cccc(C(=O)O)c3)cc2)cc1	8.5% (inactive)	–
O=C(O)c1ccc(COc2ccccc2/C=C2/NC(=O)N(c3cccc(Cl)c3)C2=O)cc1	6.55% (inactive)	–
COC(=O)c1ccc(COc2ccccc2/C=N/NS(=O)(=O)c2ccccc2)cc1	-8.06% (inactive)	–
CN1C(=O)S/C(=C\c2ccccc2OCc2ccc(C(=O)O)cc2)C1=O	2.95% (inactive)	–
O=C1NC(=S)N/C1=C\c1ccccc1OCc1ccc(C(=O)O)cc1	-6.96% (inactive)	–
Cc1cccc(C(=O)OCC(=O)Nc2c(C)n(C)n(-c3ccccc3)c2=O)c1O	-4.38% (inactive)	–

Source: PubChem BioAssay AID588689 (Southern Research Specialized Biocontainment Screening …, 2011)
